Data reported in PubChem BioAssay AID485313 (National Center for Advancing Translational Sciences (NCATS), 2010).
About 7,600 (2.4%) of roughly 320,000 compounds were called active. Where a call stands in place of a potency, no number is given. Inconclusive results (about 3%) are left out. Calls follow the shape of the dose curve; as a rule, active = well fitted activation curve with a large enough effect; inconclusive = small, poorly fitted or top-dose-only effect; inactive = no such curve, though single readings can be large or run the other way. The full list was thinned out, with actives kept by preference.

assay: qHTS Assay for NPC1 Promoter Activators; settings: Huh7 NPC1 promoter luciferase reporter, 24 h; series mostly up to 9.22 µM; also: nearly all actives have a fitted effect of over 60% in size;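 as to activation: reporter is driven by a mutant NPC1 promoter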
Method in brief: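 In 1536-well qHTS, Huh7 cells harboring an NPC1 promoter–luciferase construct received compound for 24 h; activation was quantified by luminescence following luciferase reagent addition.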
Potency is read from the fitted curve at half-maximal effect.

**Q.** With `O=C(OCC(=O)N1CCCCCC1)c1cnc(Cl)c(Cl)c1` as the compound, how does the Potency read?
**A.** inactive

**Q.** For `COc1ccc(NC(=O)CN(C)C(=O)c2cc(C3CC3)nn2-c2ccccc2)cc1`, which Potency is on record?
**A.** inactive

**Q.** For `Cc1ccc(NC(=O)C2CC(c3ccc(F)cc3)=NO2)cc1` (stereo unspecified), which Potency is on record?
**A.** inactive

**Q.** With `COc1ccc(C(=O)NC2=NCCS2)c(OC)c1` as the compound, how does the Potency read?
**A.** 891 nM (active)

**Q.** Which Potency does the source give for `O=S(=O)(c1ccc(SCc2ccc(Br)cc2)nc1)N1CCOCC1` here?
**A.** inactive

**Q.** With `COc1cccc(CNC(=O)COC(=O)CN2C(=O)NC3(CCCCC3C)C2=O)c1` (stereo unspecified) as the compound, how does the Potency read?
**A.** inactive

**Q.** With `O=C(CSc1nc2ccccc2[nH]1)Nc1nc(-c2ccccc2)c(-c2ccccc2)o1` as the compound, how does the Potency read?
**A.** inactive

**Q.** For `COc1ccc(OC)c(S(=O)(=O)n2c([N+](=O)[O-])cnc2C)c1`, which Potency is on record?
**A.** inactive

**Q.** With `Cc1ccc(Nc2nnc(SC(C)C(=O)NC3CC3)s2)cc1` (stereo unspecified) as the compound, how does the Potency read?
**A.** inactive

**Q.** Which Potency does the source give for `O=c1ccc(S(=O)(=O)N2CCCC2)cn1Cc1nc(-c2ccccc2)no1` here?
**A.** inactive

**Q.** With `COc1ccc(S(=O)(=O)N2CCOCC2)cc1NC(=O)CSc1cc(C)ccc1C` as the compound, how does the Potency read?
**A.** inactive

**Q.** With `COc1ccc(CCNC(=O)CCc2ccccc2O)cc1OC` as the compound, how does the Potency read?
**A.** inactive

**Q.** For `O=C(NCc1cccnc1)c1cccc(-c2cc3ccccc3oc2=O)c1`, which Potency is on record?
**A.** inactive

**Q.** With `COC(=O)CNS(=O)(=O)c1ccc(OC)cc1` as the compound, how does the Potency read?
**A.** inactive

**Q.** Which Potency does the source give for `COc1ccc(S(=O)(=O)N2CCOCC2)cc1NC(=O)Cc1coc2cc(C)ccc12` here?
**A.** inactive

**Q.** With `CC1(NC(=O)CCS(=O)(=O)c2ccc(Cl)cc2)CCS(=O)(=O)C1` (stereo unspecified) as the compound, how does the Potency read?
**A.** inactive

**Q.** With `COc1ccc(Cl)cc1NC(=O)COc1ccc2c(c1)OCO2` as the compound, how does the Potency read?
**A.** inactive

**Q.** For `CN(Cc1cccs1)C(=O)CN1C(=O)c2ccccc2S1(=O)=O`, which Potency is on record?
**A.** inactive

**Q.** For `COC(=O)CSc1nc2ccccc2c(=O)n1Cc1ccccc1`, which Potency is on record?
**A.** inactive

**Q.** With `Nc1ccc(-c2nnc(-c3ccc(-c4ccccc4)cc3)o2)cc1` as the compound, how does the Potency read?
**A.** 4470 nM (active)

**Q.** For `CCCCN1C(=O)C(=O)N(CC(=O)Nc2cccc(C(C)=O)c2)C1=O`, which Potency is on record?
**A.** inactive

**Q.** With `Cc1cccc(NS(=O)(=O)c2cccc(C(=O)NNC(=O)c3ccccc3O)c2)c1` as the compound, how does the Potency read?
**A.** inactive

**Q.** For `CCN(CC)CCn1c2c(c(SCC(=O)Nc3nc4ccccc4s3)nc1=O)CCCC2`, which Potency is on record?
**A.** inactive

**Q.** Which Potency does the source give for `C=CCC(NC(=O)Cc1ccccc1)C(=O)NCCC` (stereo unspecified) here?
**A.** inactive

**Q.** For `COc1ccccc1CC(=O)Nc1ccc([N+](=O)[O-])cc1OC`, which Potency is on record?
**A.** inactive

**Q.** Which Potency does the source give for `Cc1ccc(F)cc1NC(=O)c1ccc2c(c1)OCO2` here?
**A.** inactive

**Q.** Which Potency does the source give for `C=CCNC(=O)c1ccc2c3n(nc2c1)-c1ccc(C)cc1CO3` here?
**A.** 501 nM (active)

**Q.** With `CC(C)(C)NC(=O)CSC(=Nc1ccccc1F)NC#N` as the compound, how does the Potency read?
**A.** 3980 nM (active)

**Q.** With `O=C(/C=C/c1ccc(Cl)cc1)Nc1ccc(S(=O)(=O)Nc2ncccn2)cc1` as the compound, how does the Potency read?
**A.** inactive

**Q.** With `COc1nc(-c2ccc(Cl)cc2)ccc1-c1noc(-c2cccs2)n1` as the compound, how does the Potency read?
**A.** inactive

**Q.** With `Cc1cc(Cl)ccc1OCc1nc(-c2ccncc2)no1` as the compound, how does the Potency read?
**A.** 2820 nM (active)

**Q.** For `O=C(OCC(=O)N1CCN(C(=O)c2ccco2)CC1)c1ccc(Cl)c(Cl)c1`, which Potency is on record?
**A.** inactive

**Q.** Which Potency does the source give for `CCc1ccc(OCC(=O)OC(C)C(=O)NC2CC2)cc1` (stereo unspecified) here?
**A.** inactive

**Q.** Which Potency does the source give for `O=C(CNC(=O)c1ccccc1)NCC(=O)OCC(=O)c1ccccc1` here?
**A.** inactive

**Q.** Which Potency does the source give for `CCN1/C(=C/c2ccc3ccc(C)cc3[n+]2CC)Sc2ccccc21` here?
**A.** inactive

**Q.** Which Potency does the source give for `Cc1occc1-c1nnc(SCC(=O)NC2(C#N)CCCC2)n1C` here?
**A.** inactive

**Q.** Which Potency does the source give for `O=C(CCNC(=O)c1ccc(Br)cc1)NCCCc1ccccc1` here?
**A.** inactive

**Q.** For `O=C(CCNC(=O)c1ccc(Br)cc1)NCC(c1ccco1)N1CCCCC1` (stereo unspecified), which Potency is on record?
**A.** inactive

**Q.** Which Potency does the source give for `CCCc1cc(C(=O)Nc2ccc(Cl)cn2)cs1` here?
**A.** 501 nM (active)

**Q.** Which Potency does the source give for `COC(=O)c1cc(NC(=O)C2C3C=CC(C3)C2C(=O)O)cc(C(=O)OC)c1` (stereo unspecified) here?
**A.** inactive

**Q.** For `Cc1cccc(NC(=O)Nc2ccc3c(c2)OCO3)n1`, which Potency is on record?
**A.** 1780 nM (active)

**Q.** For `CC1(C)O[C@@H]2[C@H](O1)[C@@H](CO)O[C@H]2n1c(N2CCCCC2)nc2c(N)ncnc21`, which Potency is on record?
**A.** inactive

**Q.** With `O=C(C1Cc2ccccc2CN1C(=O)c1ccco1)N1CCN(c2ccccc2)CC1` (stereo unspecified) as the compound, how does the Potency read?
**A.** inactive

**Q.** With `O=C(CSc1ncnc2c1nnn2Cc1ccc(F)cc1)NC1CCCC1` as the compound, how does the Potency read?
**A.** inactive

**Q.** For `Cc1ccc2cc(/C=N/NC(=O)[C@@H]3CCCN3)c(Cl)nc2c1`, which Potency is on record?
**A.** inactive

**Q.** For `O=C(COC(=O)c1ccc2c(c1)OCCO2)NCc1ccccc1`, which Potency is on record?
**A.** inactive

**Q.** Which Potency does the source give for `COCCn1c(C)cc(C(=O)COC(=O)CNC(=O)c2ccco2)c1C` here?
**A.** inactive

**Q.** For `CC(C)[C@@H](C(=O)O)N(Cc1cccc(CN([C@H](C(=O)O)C(C)C)S(C)(=O)=O)c1)S(C)(=O)=O`, which Potency is on record?
**A.** inactive

**Q.** For `CSc1ccccc1OCc1cc(C(=O)N2C[C@H]3CC[C@H]2C3)no1`, which Potency is on record?
**A.** 2820 nM (active)

**Q.** With `O=C(Nc1cc2ccccc2oc1=O)C1CCCCC1` as the compound, how does the Potency read?
**A.** 447 nM (active)

**Q.** With `Cn1c(CCN2CCCC2)nc2cc(NS(=O)(=O)c3ccccc3)ccc21` as the compound, how does the Potency read?
**A.** inactive

**Q.** For `CC1(C)Cc2ccccc2/C(=C/C(=O)c2ccccc2)N1`, which Potency is on record?
**A.** inactive

**Q.** With `O=C(COC(=O)CNC(=O)C1CCCCC1)Nc1cccc(F)c1` as the compound, how does the Potency read?
**A.** inactive

**Q.** With `COc1ccc(C(=O)NCCSc2ccccc2C)cc1` as the compound, how does the Potency read?
**A.** 1260 nM (active)

**Q.** With `C=CCn1c(C)cc(C2=NNC(=NCC)SC2)c1C` as the compound, how does the Potency read?
**A.** inactive

**Q.** For `COc1ccc(Cc2nnc(N/N=C/c3ccccc3O)[nH]c2=O)cc1OC`, which Potency is on record?
**A.** inactive

**Q.** Which Potency does the source give for `CN(Cc1nc2ccccc2s1)C(=O)c1ccc(F)cc1` here?
**A.** inactive

**Q.** Which Potency does the source give for `CCOc1ccc2nc(NC(=O)c3cc([N+](=O)[O-])ccc3N3CCOCC3)sc2c1` here?
**A.** inactive

**Q.** With `O=C(NCc1ccncc1)c1cccc(NS(=O)(=O)c2ccc(F)c(F)c2)c1` as the compound, how does the Potency read?
**A.** inactive

**Q.** Which Potency does the source give for `COc1ccc(CCNC(=O)CSc2nnc(CNC(=O)c3cccs3)o2)cc1OC` here?
**A.** inactive

**Q.** Which Potency does the source give for `CS(=O)(=O)n1nc(-c2ccccc2)nc1NCc1ccco1` here?
**A.** inactive

**Q.** With `Cc1cc(CN(C)C(=O)c2cc(COc3ccc(C)c(C)c3)on2)n[nH]1` as the compound, how does the Potency read?
**A.** 2510 nM (active)

**Q.** With `CCOc1ccc(NS(=O)(=O)c2ccc(Cl)c(C(=O)N(C)Cc3cccnc3)c2)cc1` as the compound, how does the Potency read?
**A.** inactive

**Q.** For `Cc1nc(C)c(C(=O)Nc2ccc(C)c(F)c2)o1`, which Potency is on record?
**A.** inactive

**Q.** For `COc1ccc(NS(=O)(=O)c2ccc3oc(SCC(N)=O)nc3c2)cc1`, which Potency is on record?
**A.** inactive

**Q.** With `O=C(NNC(=O)c1ccco1)Nc1ccccc1` as the compound, how does the Potency read?
**A.** inactive

**Q.** For `COCCNc1nnc(SCC(=O)NNC(=O)c2ccco2)s1`, which Potency is on record?
**A.** inactive

**Q.** Which Potency does the source give for `Cc1ncc(CC(=O)n2cc(C(=O)c3cc(Cl)ccc3O)cn2)s1` here?
**A.** inactive

**Q.** Which Potency does the source give for `Cc1cc(N=Nc2ccc3ccccc3c2)ccc1O` here?
**A.** 2240 nM (active)

**Q.** For `CC(C)(C)OC(=O)Nc1ccc([C@@H](NC(=O)OC(C)(C)C)C(=O)OC(C)(C)C)cc1`, which Potency is on record?
**A.** inactive

**Q.** With `O=C(Nc1ccc(Cl)cn1)c1ccc2c(c1)OCCO2` as the compound, how does the Potency read?
**A.** 501 nM (active)
